# Results filed as inconclusive are left out. Calls of active or inactive are those of the source. Calls follow the shape of the dose curve; as a rule, active = well fitted inhibition curve with a large enough effect; inconclusive = small, poorly fitted or top-dose-only effect; inactive = no such curve, though single readings can be large or run the other way.
# Biological target: Coelenterazine h 2-monooxygenase (Renilla reniformis) (UniProt P27652)
# Assay: qHTS Assay for Inhibitors of Sea Pansy Luciferase from the GSK Published Protein Kinase Inhibitor Set
# Conditions: purified Renilla luciferase, luminescence; series mostly up to 57.5 µM; activity change, negative = inhibition: at the top concentration
# Source text: FLuc (firefly luciferase) is the prototypical bioluminescent reporter gene from Photinus pyralis.[1] The enzyme catalyzes the oxidation luciferin via luciferin-AMP to produce light. FLuc is used in cell-based reporter gene-based assays for screening small molecule chemical libraries. However, small molecule luciferase inhibitors present in most large chemical libraries are often enriched in the output of high throughput screens using this reporter sometimes complicating interpretation and candidate selection.
# RLuc is a bioluminescent reporter gene luciferase from Renilla reniformis, also known as the sea pansy. RLuc uses the luciferin substrate coelenterazine. RLuc is often used in combination with the nonhomologous luciferase FLuc (firefly luciferease) as a trasfection or pathway normalization control. Recently, non-homologous reporters have been described for high throughput screening 'coincidence' reporter gene strategies.
# 1. Fan F, Wood KV (2007) Bioluminescent assays for high-throughput screening. Assay Drug Dev Technol 5: 127-136.
# 2. Thorne N, Inglese J, Auld DS (2010) Illuminating insights into firefly luciferase and other bioluminescent reporters used in chemical biology. Chem Biol 17: 646-657.
# 3. […] Chem Biol 19: 1060-1072.
# 4. Michelini E, Cevenini L, Mezzanotte L, Coppa A, Roda A (2010) Cell-based assays: fuelling drug discovery. Anal Bioanal Chem 398: 227-238.
# 5. Cheng KC, Inglese J (2012) A coincidence reporter-gene system for high-throughput screening. Nat Methods 9: 937.
# Biochemical renilla luciferase enzyme assay
# NCGC Assay Protocol Summary:
# Reagents: 50mM Tris acetate, pH 7.5; 100uM NaCl; 5uM Coelenterazine H (Promega #S2011); 0.01% Tween-20; 0.05% BSA; 1nM R. reniformis luciferase (Nanolight Technologies #314)
# Control compounds used were a known renilla luciferase inhibitor BTS (Tocris Biosciences #1870) and DMSO.
# Three microliters containing renilla luciferase substrate in buffer (final concentrations: 50mM Tris acetate, pH 7.5, 100uM NaCl, 0.01% Tween-20, 0.05% BSA, 5uM coelenterazine h) are dispensed into each well of a Greiner white, solid-bottom 1536-well format plate using a flying reagent dispenser (FRD). These assay plates were then treated with 23nL of compound or DMSO using a Kalypsys pin tool, which allows for delivery of a 7-point interplate titration of each compound to the assay plate (quantitative HTS), with final compound concentrations ranging from approximately 60uM to 300pM. One microliter of renilla luciferase in 50mM Tris-acetate buffer was then delivered by FRD to each well for a final enzyme concentration of 1nM. Luciferase activity was then measured using an Envision plate reader (PerkinElmer), with an average incubation time of 2 min.
# Potency is read from the fitted curve at half-maximal effect.
# Coelenterazine h 2-monooxygenase (Renilla reniformis), sequence (P27652 whole entry, looked up): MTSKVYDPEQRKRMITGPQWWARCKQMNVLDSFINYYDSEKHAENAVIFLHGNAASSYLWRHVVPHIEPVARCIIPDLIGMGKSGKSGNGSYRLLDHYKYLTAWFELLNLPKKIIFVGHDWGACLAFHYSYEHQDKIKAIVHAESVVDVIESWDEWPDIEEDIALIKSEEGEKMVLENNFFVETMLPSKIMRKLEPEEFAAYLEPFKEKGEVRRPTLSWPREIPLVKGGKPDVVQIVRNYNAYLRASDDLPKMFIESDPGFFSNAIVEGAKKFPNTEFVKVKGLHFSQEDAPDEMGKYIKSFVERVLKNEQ
Structure (SMILES),"activity change, negative = inhibition",Potency
CCn1c(-c2nonc2N)nc2cnc(Oc3cccc(NC(=O)c4ccc(OCCN5CCOCC5)cc4)c3)cc21,25.6% (inactive),
CCc1cccc(CC)c1C=Cc1cncc(C(=O)NC)c1,8.32% (inactive),
CC1=C(C(=O)Nc2ccc3[nH]ncc3c2)C(c2ccc(F)cc2)N=C(c2ccc(C(F)(F)F)nc2)N1 (stereo not given),32.8% (inactive),
COc1cccc(-n2ncc3c(NN=Cc4cccc(F)c4)ncnc32)c1,32.8% (inactive),
CS(=O)(=O)CCNCc1ccc(-c2ccc3ncnc(Nc4ccc(OCc5cccc(C(F)(F)F)c5)cc4)c3c2)o1,41.9% (inactive),
Cc1cc(O)cc(C)c1C=Cc1cncc(-c2nn[nH]n2)c1,35.1% (inactive),
CCc1nccc2c1nc(-c1nonc1N)n2CC,19.1% (inactive),
CN(C)C(=O)OC1CNC(C#Cc2cc3ncnc(Nc4ccc(OCc5cccc(F)c5)c(Cl)c4)c3s2)C1 (stereo not given),,inactive
CC(=O)Nc1cccc(C#Cc2cncnc2Nc2ccc(OCc3cccc(F)c3)c(Cl)c2)c1,9.74% (inactive),
O=C1NC(=O)C(c2ccccc2Cl)=C1Nc1cccc(O)c1,34.5% (inactive),
NC(=O)c1cccc(Nc2nccc(Nc3cccc(F)c3)n2)c1,21.5% (inactive),
NS(=O)(=O)c1ccc(N=Nc2c(O)[nH]c3ccc(C(=O)NCc4ccncc4)cc23)cc1,40.3% (inactive),
Nc1nccc(-c2c(-c3ccc(F)cc3)ncn2C2CCC(O)CC2)n1 (stereo not given),9.21% (inactive),
O=C(Nc1n[nH]c2cc(-c3ccccc3)ccc12)C1CC1,34.2% (inactive),
Cc1ccc2c(-c3ccnc(Nc4ccccc4)n3)c(-c3ccc(F)cc3)nn2n1,22.8% (inactive),
CN1CCN(C(=O)c2ccc(NC(=O)Nc3ccc(N(C)c4ccnc(Nc5ccc(CS(C)(=O)=O)cc5)n4)cc3)cc2)CC1,-7.71% (inactive),
CS(=O)(=O)CCNCc1ccc(-c2ccc3ncnc(Nc4ccc(OCc5ccccc5)c(C(F)(F)F)c4)c3c2)o1,22.7% (inactive),
Cc1ccc(-c2cc3c(NC(=O)C4CC4)ncnc3o2)cc1,6.69% (inactive),
Fc1cccc(COc2ccc(Nc3ncnc4sc(-c5ccco5)cc34)cc2Cl)c1,45.2% (inactive),
Fc1cccc(COc2ccc(Nc3ncnc4cc(-c5ccc[nH]5)sc34)cc2Cl)c1,9.53% (inactive),

Structure (SMILES),"activity change, negative = inhibition",Potency
c1cnn2ncc(-c3ccnc(Nc4ccc5c(c4)OCCO5)n3)c2c1,61% (inactive),
Clc1ccc(CNc2nccc(-c3cnn4ncccc34)n2)cc1,37.5% (inactive),
CN1CCN(Cc2ccc(-c3cc4ncnc(Nc5ccc(OCc6cccc(F)c6)c(Cl)c5)c4s3)o2)CC1,,20.6 µM (active)
CS(=O)(=O)Nc1ccc(-c2ccc3c(NC(=O)C4CC4)n[nH]c3c2)cc1,25.6% (inactive),
CC(C)c1ccc2c(N=Nc3ccc(S(N)(=O)=O)cc3)c(O)[nH]c2c1,10.9% (inactive),
NCc1ccc(-c2nc(-c3ccc(Cl)c(O)c3)c(-c3ccncc3)[nH]2)cc1,13% (inactive),
CN(C)CCCNc1nccc(-c2c(-c3ccc(F)cc3)nn3cc(C(F)(F)F)ccc23)n1,8.87% (inactive),
CCc1cccc(NC(=O)Nc2ccc(Oc3ccc4nc(NC(=O)OC)[nH]c4c3)cc2)c1,27.3% (inactive),
Fc1cccc(COc2ccc(Nc3ncncc3C#Cc3ccccc3)cc2Cl)c1,46.2% (inactive),
NS(=O)(=O)c1cccc(N=Cc2c(O)[nH]c3ccccc23)c1,10.9% (inactive),
NS(=O)(=O)c1ccc(N=Nc2c(O)[nH]c3cccc(CCc4ccncc4)c23)cc1,9.9% (inactive),
CC1(C)CC(n2cnc(-c3ccc(F)cc3)c2-c2ccnc(N)n2)CC(C)(C)N1,31.7% (inactive),
COc1ccccc1Oc1nccc(-c2c(-c3ccc(F)cc3)ncn2C2CCNCC2)n1,8.41% (inactive),
COc1cc2ncn(-c3cc(OCc4ccccc4C(F)(F)F)c(C(C)=O)s3)c2cc1OC,27.5% (inactive),
N#Cc1c(NC(=O)c2ccc(F)cc2)sc2c1CCCC2,8.45% (inactive),
CN1CCC(C(=O)Nc2n[nH]c3nnc(-c4ccccc4)cc23)CC1,39.3% (inactive),
CN1CCC(C(=O)Nc2n[nH]c3nc(-c4ccc(O)cc4)c(Br)cc23)CC1,10.1% (inactive),
CCn1c(-c2nonc2N)nc2cncc(C(=O)N3CCNCC3)c21,43% (inactive),
FC(F)(F)CNc1nccc(-c2cnn3ncccc23)n1,64.1% (inactive),
c1ccc(-c2nc3n(c2-c2ccc4c(c2)OCO4)CCC3)nc1,24.2% (inactive),

# — PubChem BioAssay AID652015 (National Center for Advancing Translational Sciences (NCATS), 2013)
